Data from PubChem BioAssay AID588436 (Broad Institute, 2011).
Hit rate of the full screen: of about 350,000 compounds, about 550 (0.16%) were called active. What follows is part of a selection rich in actives, with near analogues and random picks from the rest. Values without a mark were called inactive. Cut-off read from the data, not from the text of the source: active = activation mostly above about 9.7% (no sharp cut-off); inconclusive = no clear call, values can overlap the other calls; inactive = mostly below about 3.7%.

Test: induces V. cholerae light production without autoinducers, primary screen, BH1578 luxS cqsA deficient, single point (AID 588436)
Conditions: V. cholerae BH1578 lux reporter, luminescence, 6 h, at 18.7 µM; hits give high values

Compound | activation
O=C(CN1CCCCC1)Nc1ccc(Br)cc1C(=O)c1ccccc1Cl | -0.319%
Cc1ccc(C)c(NC(=O)c2cc(-c3cc(C)cc(C)c3O)n[nH]2)c1 | 1.16%
CC(CCc1ccccc1)NCC(O)c1cccc([N+](=O)[O-])c1 (stereo not given) | -0.322%
CN(CC(=O)NC1CCCCC1)S(=O)(=O)c1cccc2cccnc12 | -0.233%
Cc1ccc(Cl)cc1NC(=O)C1CCCN(c2cnccn2)C1 (stereo not given) | -2.5%
NC(c1csc(NC(=O)Nc2cccc(C(F)(F)F)c2)n1)C1CCCCC1 (stereo not given) | inactive
COC(=O)c1c(C(=O)OC)c2n(c1C)CCS2 | -0.577%
O=C(C1CCCN(S(=O)(=O)c2ccccc2)C1)N1CCN(c2ccc(F)cc2)CC1 (stereo not given) | inactive
COc1ccc(Cl)cc1NC(=O)CN(C)Cc1ccc(OC)c(OC)c1 | -0.294%
Cc1onc(-c2ccccc2)c1C(=O)N1CCOCC1 | 16.7% (active)
Cc1ccsc1-c1nc(CSCC(=O)NCCN2CCCC2)c(C)o1 | -0.308%
CSc1ccc(S(=O)(=O)NCc2ccc(Cl)cc2)cc1 | -1.22%
NC(=O)C1CC=CCC1C(=O)OCC(Cl)=C(Cl)Cl (stereo not given) | -0.395%
CC(C)CC(N=C1NC(C)(C)Cc2ccccc21)C(=O)O (stereo not given) | -0.478%
CCC1CCCCN1C(=O)Nc1cccc(NC(=O)N2CCCCC2CC)c1 (stereo not given) | inactive
O=C(Nc1ccc2oc(-c3ccccc3F)nc2c1)c1ccco1 | 0.203%
N#Cc1c(C(F)(F)F)cc(-c2cccs2)nc1N1CCCCC1 | -0.871%
O=[N+]([O-])c1cnc2ccc3ccccc3c2c1 | 31.2% (active)
CCCCCCn1c(=O)n2n(c1=O)C[C@]1(OC(=O)NCc3ccc(OC)c(OC)c3)CN(S(=O)(=O)c3ccc(C)cc3)C[C@]1(O)C2 | -2.08%
COc1ccc(CNS(=O)(=O)c2ccc(NC(=O)N3CCCCC3)cc2)cc1 | inactive
Cc1nc(-c2ccccc2)cn2c1nc1ccccc12 | inactive
Cc1nc(-c2ccc(Cl)cc2)sc1C(=O)CBr | -3.57%
Cc1c(C(=O)O)nnn1-c1nonc1N | 1.08%
CC1Cc2ccccc2N1S(=O)(=O)c1ccc(Cl)nc1 (stereo not given) | inactive

Compound | activation
Cc1ccc(C(=O)Cc2nnc(C)s2)cc1 | -0.621%
COc1cccc(-n2c(N)cc(=O)nc2SCC(=O)Nc2cc(C)on2)c1 | 0.462%
O=C(O)C1CCCN1c1nc(Cl)ccc1[N+](=O)[O-] (stereo not given) | inactive
COCCNC(=O)c1ccc2c(c1)ncn2-c1ccc(C)c(Cl)c1 | inactive
COc1ccc(OCc2cn3c(C)cc(C)nc3n2)cc1 | 126% (active)
O=S(=O)(NC1CCCCC1)c1ccc(F)c2ccccc12 | -0.148%
c1ccc(Cc2cc[n+](Cc3ccccc3)cc2)cc1 | -0.465%
CN(CC1CCCO1)S(=O)(=O)c1ccc(C(=O)Nc2ccc([N+](=O)[O-])cc2)cc1 (stereo not given) | inactive
CCN(CC(=O)Nc1cc(Cl)ccc1C)C(=O)CSCc1ccccc1 | 1.13%
O=C(Nc1ccc2oc(-c3ccc4ccccc4c3)nc2c1)c1cccs1 | 25% (active)
O=C(Nc1ccc(F)cc1)c1cc2c(s1)CCCC2 | 0.953%
COc1ccc(OCCCC(=O)Nc2cccc(S(=O)(=O)N3CCCCCC3)c2)cc1 | -0.87%
CC(C)c1ccc(NC(=O)CCN2C(=O)c3ccc([N+](=O)[O-])cc3C2=O)cc1 | -0.342%
CCOc1ccc(OCc2cccc(C(=O)N(CC)CC)c2)cc1 | -0.345%
COc1ccc(S(=O)(=O)N(C)C[C@H]2Oc3c(NC(=O)Nc4ccc5c(c4)OCO5)cccc3C(=O)N([C@H](C)CO)C[C@@H]2C)cc1 | 1.22%
COC(=O)c1ccc(C2NC(=O)NC(C)=C2C(=O)N(C)C)cc1 (stereo not given) | -3.1%
Cc1ccc(-c2nc(CS(=O)(=O)CC(=O)NCc3ccc4c(c3)OCO4)c(C)o2)cc1 | -0.345%
COC(=O)CN1C(=O)C(C)(C)Oc2ccc(C(=O)Nc3cccc(OC)c3)cc21 | -0.813%
CN(CCc1ccccc1)c1ccc([N+](=O)[O-])cn1 | inactive
CCOP(=O)(OCC)C(Nc1cccc(C)c1)c1ccc(F)cc1 (stereo not given) | -0.244%
CCCNC(=O)C1(C)CCCN(Cc2cccc(C(F)(F)F)c2)C1 (stereo not given) | inactive
O=C(CCN1C(=O)c2ccccc2C1=O)C1=NN[C@@H]2C(=O)N(c3ccc(F)cc3)C(=O)[C@H]12 | 1.21%
O=S(=O)(c1cccc(C(F)(F)F)c1)N1CCN(c2cnccn2)CC1 | inactive
Cc1ccsc1C(=O)N[C@@H](C)c1nnc2ccccn12 | -5.76%

Compound | activation
Cc1cc(C)c(S(=O)(=O)N(C)CC(=O)NCC2CCCO2)c(C)c1 (stereo not given) | -0.212%
Cc1ccc(C(=O)N/N=C/c2sc(=O)n(Cc3cccc(C(=O)O)c3)c2Cl)cc1 | 0.645%
CCNc1nc(NCC)nc(N(C)n2cnnc2)n1 | -0.319%
COc1ccc(CC(=O)c2ccc(O)cc2O)cc1OC | 1.54%
CCCS(=O)(=O)N1CCCC(C(=O)N2CCN(c3ccccc3)CC2)C1 (stereo not given) | 33.3% (active)
CC(C[N+](C)(C)C)OC(N)=O (stereo not given) | inactive
O=C(COC(=O)CNC(=O)C1CCCCC1)NCc1ccccc1 | inactive
COC(=O)c1ccc(CNC(=O)Cn2cc(C)c(=O)[nH]c2=O)cc1 | -1.31%
Cn1nnnc1NCc1ccc(Cl)c(Cl)c1 | inactive
Cc1cc(=O)oc2cc(OC(C)C(=O)Nc3ccc(N4CCOCC4)cc3)ccc12 (stereo not given) | inactive
CN(CC(=O)Nc1ccc(OC(F)(F)F)cc1)C(=O)C1CCC1 | 18.8% (active)
CCOC(=O)c1nnn(-c2nonc2-n2cccc2)c1CN1CCC(C(=O)OCC)CC1 | inactive
O=C(CN1CCCCCC1)Nc1ccc(Br)cc1Br | -7.69%
Cc1cc(C(=O)OCC(=O)Nc2ccccc2Cl)c(C)o1 | 11.9%
CCC(=O)Nc1ccc(S(=O)(=O)NCC2CCCO2)cc1 (stereo not given) | -0.618%
CCN(CC(=O)NCC(=O)Nc1cccc(C)c1C)Cc1ccccc1 | inactive
COC(=O)c1ccc(N(CC(=O)NC2CCCC2)C(=O)CNC(=O)c2ccco2)cc1 | -0.813%
O=C(Cc1ccc([N+](=O)[O-])cc1)Nc1ccc(C(=O)N2CCOCC2)cc1 | inactive
COc1cccc(N(C(=O)CNC(=O)c2ccco2)C(C(=O)NC2CCCCC2)c2cccnc2)c1 (stereo not given) | 0.162%
Cc1cc(C)nc(SCc2cn3c(C)cc(C)nc3n2)n1 | -0.12%
COP1(=O)C[C@@H](O)[C@@H](O)[C@@H](COCc2ccccc2)O1 (stereo not given in full) | inactive
COc1ccc(CNc2nnnn2C)cc1 | 25.8% (active)
CCC(=O)N1c2ccc(S(=O)(=O)NCc3ccco3)cc2CC1C (stereo not given) | -0.345%
O=C(c1cccs1)n1nc(NCc2ccccc2)nc1NCc1ccccc1 | -0.325%

Compound | activation
O=C(CN1CCC(O)(c2cccc(C(F)(F)F)c2)CC1)NCCc1ccccc1 | 277% (active)
COc1ccccc1C(=O)NC(CCSC)C(=O)NNC(=O)c1csc(N2CCOCC2)n1 (stereo not given) | inactive
CC(=O)N1C(=O)C2(Nc3ccccc3N2)c2ccccc21 | inactive
COc1ccccc1-c1cnn2c(N3CCOCC3)cc(C)nc12 | -0.198%
COc1ccc(NC(=O)CN(C)C(=O)CNC(=O)C2CCCCC2)cc1 | 1.72%
COCCNc1ncnc2c1ncn2[C@H]1CN(CCN2CCOCC2)C[C@@H](CO)O1 | -0.715%
COc1ccc(S(=O)(=O)N2CCN(c3cnccn3)CC2)cc1 | 42.2% (active)
C/C(=N\NS(=O)(=O)c1cccc([N+](=O)[O-])c1)c1cc2ccccc2o1 | -2.5%
COc1ccc(-n2ncc3c2CC(C)(C)CC3NC(=O)CCc2c(C)noc2C)cc1 (stereo not given) | -0.606%
CC(C)CC(=O)N1CCN(Cc2cccc(Cl)c2)CC1 | inactive
Cc1ccc(S(=O)(=O)NNC(=O)/C=C/c2cccc(F)c2)cc1 | inactive
COc1ccc(NC(=O)CN2C(=O)C(c3ccccc3)=NC23CCCCCC3)cc1OC | -0.396%
Cc1sc2nc(COC(=O)C(NC(=O)c3ccc(Cl)cc3Cl)C(C)C)[nH]c(=O)c2c1C (stereo not given) | -0.176%
CCCCNC(=O)Cn1nc(C)c(S(=O)(=O)N2CCOCC2)c1C | inactive
Cc1noc(C)c1S(=O)(=O)N(C)Cc1ccccc1 | inactive
CCNC(=O)C1(C)CCN(Cc2ccc(C(=O)OCC)o2)C1 (stereo not given) | -0.406%
Cn1ccc(=Nc2ccc(NC(=O)c3ccc(N=c4ccn(C)c5ccc([N+](=O)[O-])cc45)cc3)cc2)cc1 | 52.2% (active)
COc1ccc(Cl)cc1NC(=O)C1CC(=O)N(c2ccc(F)cc2)C1 (stereo not given) | -0.72%
COC(=O)C1=C(C)N=C2SC(C)C(=O)N2C1/C=C/c1ccccc1 (stereo not given) | inactive
CNC(=O)N1c2ccccc2C=Cc2ccccc21 | -0.261%
Cc1ccnc(NC(=O)CCC(=O)N(CC(=O)NCc2ccccc2)Cc2ccco2)c1 | -0.537%
O=C(NCc1cccs1)c1ccc(CS(=O)Cc2ccccc2Cl)o1 (stereo not given) | -3.95%
CCC(=O)c1c[nH]c(C(=O)NCC2CCCO2)c1 (stereo not given) | -0.144%
